Assay results as given in PubChem BioAssay (Tox21).
Results filed as inconclusive are left out. Active and inactive are the calls of the source. Calls come from the whole dose curve.

Molecular target: Acetylcholinesterase (Homo sapiens) (UniProt P22303)
Test: Acetylcholinesterase (AChE) small molecule antagonists: colormetric cell-based qHTS assay (AID 1347395); note: nearly all actives have a fitted effect of over 30% in size
Conditions: SH-SY5Y cells AChE activity, colorimetric (Ellman); series mostly up to 115 µM; activity, negative = inhibition: at the top concentration
Method in brief: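 Homogeneous whole-cell format. SH-SY5Y cells seeded overnight, dosed with compound (30 min, 37 C, 5% CO2), then given DTNB/acetylthiocholine cocktail for 90 min at 37 C; colorimetric signal.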
% is set by controls: 0 for no effect and ±100 for the full control effect; potency is the fitted concentration of half-maximal effect.

Sequence of Acetylcholinesterase (Homo sapiens) (P22303 whole entry, looked up): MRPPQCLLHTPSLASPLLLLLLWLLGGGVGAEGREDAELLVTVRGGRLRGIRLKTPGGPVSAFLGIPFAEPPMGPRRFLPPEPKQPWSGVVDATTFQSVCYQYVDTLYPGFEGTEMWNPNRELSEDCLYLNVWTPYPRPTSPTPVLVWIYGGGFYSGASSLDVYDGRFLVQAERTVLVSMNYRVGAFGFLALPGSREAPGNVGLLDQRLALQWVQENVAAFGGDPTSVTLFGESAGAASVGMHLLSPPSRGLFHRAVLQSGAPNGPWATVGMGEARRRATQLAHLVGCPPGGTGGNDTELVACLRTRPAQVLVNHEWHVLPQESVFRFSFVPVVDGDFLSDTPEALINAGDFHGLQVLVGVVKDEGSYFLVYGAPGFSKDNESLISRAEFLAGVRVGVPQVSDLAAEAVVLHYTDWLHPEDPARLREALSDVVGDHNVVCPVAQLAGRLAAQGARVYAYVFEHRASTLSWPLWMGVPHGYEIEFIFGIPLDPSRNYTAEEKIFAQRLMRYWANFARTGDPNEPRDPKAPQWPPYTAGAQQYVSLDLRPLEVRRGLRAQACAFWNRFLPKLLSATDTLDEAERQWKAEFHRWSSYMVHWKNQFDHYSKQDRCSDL

Row | Compound | activity, negative = inhibition | Potency
1 | CCCCCCCC/C=C\CCCCCCCC(=O)OCC | -0.415% (inactive) | 
2 | CCO[C@H](Cc1ccc(OCCc2ccc(OS(C)(=O)=O)cc2)cc1)C(=O)O | -1.23% [at 52.9 µM] (inactive) | 
3 | O=C(CCCN1CCN(c2ccc(F)cc2)CC1)NC1c2ccccc2CSc2ccccc21 (stereo not given) | 2.64% [at 52.9 µM] (inactive) | 
4 | CCCCCCCCCCCCSCCOCCO | 0.505% [at 52.9 µM] (inactive) | 
5 | FC(F)(F)C(F)(F)C(F)(F)C(F)(F)C(F)(F)C(F)(F)C(F)(F)C(F)(F)Br | 1.36% [at 52.9 µM] (inactive) | 
6 | Brc1cc(Br)c(Oc2cc(Br)c(Br)cc2Br)cc1Br | 1.49% [at 52.9 µM] (inactive) | 
7 | COc1ccc(/C=C/S(=O)(=O)NC(=O)c2ccc(C)cc2Cl)cc1 | -1.31% (inactive) | 
8 | CCCOc1sc(C(=O)N2CCC(c3cc(CN)ccc3F)CC2)c(C)c1Br | 3.07% (inactive) | 
9 | Clc1ccc(C(Cn2ccnc2)OCc2ccc(Sc3ccccc3)cc2)c(Cl)c1 (stereo not given) | 0.764% [at 52.9 µM] (inactive) | 
10 | COc1cc2c(Nc3ccc(Br)cc3F)ncnc2cc1OCC1CCN(C)CC1 | 1.65% [at 52.9 µM] (inactive) | 
11 | Cc1onc(-c2c(Cl)cccc2Cl)c1C(=O)Cl | 2.9% [at 52.9 µM] (inactive) | 
12 | NC/C=C/C(=O)O | 0.697% [at 52.9 µM] (inactive) | 
13 | C[C@@H](O)[C@H]1C(=O)N2C(C(=O)O)=C(S[C@@H]3CN[C@H](CNS(N)(=O)=O)C3)[C@H](C)[C@H]12 | -1.39% [at 52.9 µM] (inactive) | 
14 | COc1ccccc1N=Nc1c(S(=O)(=O)O)cc2cc(S(=O)(=O)O)cc(NC(C)=O)c2c1O | 0.526% (inactive) | 
15 | O=[N+]([O-])c1ccc(O/N=C/c2cc(Br)c(O)c(Br)c2)c([N+](=O)[O-])c1 | -0.273% (inactive) | 
16 | CCN(CC)C(C)CN1c2ccccc2Sc2ccccc21 (stereo not given) | -2.28% [at 52.9 µM] (inactive) | 
17 | CC1(C)CCC(C)(C)c2cc(NC(=O)c3ccc(C(=O)O)cc3)ccc21 | 2.85% [at 52.9 µM] (inactive) | 
18 | Cc1cc2c(cc1CC(=O)c1sccc1S(=O)(=O)Nc1onc(C)c1Cl)OCO2 | -0.44% [at 52.9 µM] (inactive) | 
19 | CC(=O)c1cccnc1 | 1.38% (inactive) | 
20 | CC(=O)N(c1onc(C)c1C)S(=O)(=O)c1ccc(N)cc1 | -0.252% [at 52.9 µM] (inactive) | 

Row | Compound | activity, negative = inhibition | Potency
21 | Nc1cc(C(F)(F)F)ccc1S | 0.53% [at 52.9 µM] (inactive) | 
22 | Cc1ccnc(N)c1 | 4.19% (inactive) | 
23 | CCOC(=O)c1ccc(C#Cc2ccc3c(c2)C(C)(C)CCS3)nc1 | -11.8% [at 52.9 µM] (inactive) | 
24 | CCN(CC)CCOc1ccccc1C(=O)CCc1ccccc1 | -3.85% [at 52.9 µM] (inactive) | 
25 | CN1CC(=O)N2[C@H](c3ccc4c(c3)OCO4)c3[nH]c4ccccc4c3C[C@@H]2C1=O |  | 27.5 µM (active)
26 | CO[C@@H]1[C@@H](O[C@@H]2O[C@H](C)[C@@H](O[C@H]3C[C@@](C)(O)[C@@H](O)[C@H](C)O3)[C@H](N(C)C)[C@H]2O)[C@@H](CC=O)C[C@@H](C)[C@@H](O[C@@H]2CC[C@H](N(C)C)[C@@H](C)O2)/C=C/C=C/C[C@@H](C)OC(=O)C[C@H]1OC(C)=O | -0.341% [at 52.9 µM] (inactive) | 
27 | CNC(=O)c1c(I)c(NC(C)=O)c(I)c(C(=O)O)c1I | -2.36% [at 52.9 µM] (inactive) | 
28 | CC1(COc2ccc(CC3SC(=O)NC3=O)cc2)CCCCC1 (stereo not given) | -1.31% [at 52.9 µM] (inactive) | 
29 | CCCCN(CCCC)CC(O)c1cc(Cl)cc2c1-c1ccc(Cl)cc1/C2=C/c1ccc(Cl)cc1 (stereo not given) | -6.51% [at 52.9 µM] (inactive) | 
30 | Cc1c(C)c2c(c(C)c1OC(=O)CCC(=O)OCCO)CC[C@@](C)(CCC[C@H](C)CCC[C@H](C)CCCC(C)C)O2 | -2.63% [at 52.9 µM] (inactive) | 
31 | Cc1cc(-c2ccccc2)nnc1NCCN1CCOCC1 | -4.72% [at 52.9 µM] (inactive) | 
32 | C=C(C)C(=O)OC1CC(C)CC(C)(C)C1 (stereo not given) | 3.64% (inactive) | 
33 | Oc1ccc(C2CNCCc3c2cc(O)c(O)c3Cl)cc1 (stereo not given) | 0.0841% [at 52.9 µM] (inactive) | 
34 | CCN(CC)c1ccc(C=O)cc1 | -0.0485% (inactive) | 
35 | CN(C)[C@@H](CCOc1cccc2ccccc12)c1ccccc1 | -1.93% [at 52.9 µM] (inactive) | 
36 | C(/C=C/C=C/Nc1ccccc1)=Nc1ccccc1 |  | 35.6 µM (active)
37 | Cc1nc(-c2ccc(OCC(C)C)c(C#N)c2)sc1C(=O)O |  | 27.5 µM (active)
38 | CSc1ccc(Oc2ccc(S(N)(=O)=O)cc2CN(C)C)cc1C | -6.97% (inactive) | 
39 | NC(=O)c1ccc(N)cc1 | -3.35% (inactive) | 
40 | Cc1oc(=O)oc1COC(=O)[C@@H]1N2C(=O)[C@@H](NC(=O)[C@H](N)c3ccccc3)[C@H]2SC1(C)C | 0.336% [at 52.9 µM] (inactive) | 
